# Measured values as given in ChEMBL document CHEMBL4513216, “Probing the Open Global Health Chemical Diversity Library for Multistage-Active Starting Points for Next-Generation Antimalarials” (ACS Infect Dis, 2020).
# Out of some 69,000 compounds screened, about 8,600 (12%) showed an effect of 50% or more. What follows is part of a selection rich in strong results, with near analogues and random picks from the rest.
# System: Plasmodium berghei
# Test: Screen against P. berghei liver stage (PbLuc), transformed with Luciferase, at 10uM
# Type: functional, HepG2
# Settings: tested at 10 uM
row,Compound,INHIBITION [%]
1,CC1CCCCN1c1nc2c(c(=O)[nH]1)CCN(Cc1ccccc1O)C2 (stereo not drawn),23.4
2,Cc1noc([C@H]2COC[C@H]3CN(C(=O)Cc4ccccc4F)C[C@H]32)n1,12.7
3,Cc1cccc(N2CC3(CCN(S(=O)(=O)c4cccs4)C3)CC2=O)c1 (stereo not drawn),-4.82
4,O=C(CS(=O)(=O)Cc1cc(Cl)c2c(c1)OCCCO2)NCC1CC1,60.5
5,CC[C@H]1N(Cc2ccc(OC)cc2)CCC[C@]12CCC(=O)N2C,6.27
6,CC(C)NC(=O)C1CCc2nnc(CNC(=O)c3cccnc3)n21 (stereo not drawn),-57.8
7,CCc1ncc2c(n1)CN(C(=O)COC)C2,-7.35
8,CN(Cc1cccc2cnccc12)C(=O)CCc1n[nH]c2c1CCCC2,34.9
9,CC(=O)CCC(=O)N1CCC2(CC1)N=C(CCC(C)C)NC2=O,-40.7
10,Cc1ccccc1C(=O)NC[C@@H]1CCN(C(=O)c2cccn2C)C[C@H]1O,17.4
11,CC(C)c1cc(C(=O)NCCN2CCOCC2)nc(N2CCCC2)n1,51.6
12,O=C(N1CCOCC1)N1CCc2ncnc(NC3CC3)c2CC1,26.8
13,O=C(c1cnccn1)N1CCN(Cc2cccnc2)c2ncccc2C1,11.5
14,CN(Cc1cccc(C(N)=O)c1)c1ncc(C#N)cc1Cl,61.1
15,Cc1cccc(CN(Cc2ccccn2)S(=O)(=O)N(C)C(C)C)c1,-12.4
16,Cc1cc(C)c2c(OCC(=O)NC(C)C)nn(C)c2n1,37.1
17,CC(=O)N1CC2(CCN(Cc3ccc(Cl)cc3)C2)Cc2ccccc21 (stereo not drawn),57.3
18,Cc1cccc(OCCSCCn2nc3ccccn3c2=O)c1,22
19,Cc1nn(CCN2CCSCC2)cc1CNCc1ccccn1,23.5
20,COc1c(CNC2CCc3cc(C)ccc32)c(C)nn1C (stereo not drawn),21.5

row,Compound,INHIBITION [%]
1,CC(NC(=O)NCCCc1n[nH]c(N)c1C#N)c1ccc(F)c(F)c1 (stereo not drawn),-23.8
2,Cc1c(C(=O)NC(C)C(C)C)nnn1-c1cccc2c1CCN(C)C2 (stereo not drawn),11.8
3,CC(C)n1nc(CN2CCCCC2)c2c1CN(C(=O)c1ccno1)C2,26.5
4,CN(C)Cc1ccnc(C2CCCN2Cc2ccc(F)cn2)n1 (stereo not drawn),63.4
5,O=C1C(NCc2ccc3c(c2)CCO3)CCN1Cc1ccccc1 (stereo not drawn),6.88
6,CSCC(CCO)NC(=O)Nc1ccc(Br)cc1 (stereo not drawn),53.8
7,COc1cccc(-c2cc(C(=O)N3N=C(C)CC3(O)C(F)(F)F)[nH]n2)c1 (stereo not drawn),38.3
8,O=C(CCCOc1ccccc1)N1CCCC(n2cncn2)C1 (stereo not drawn),14.133
9,CN(C)CCN(Cc1ccsc1)C(=O)C1=NNC(=O)CC1,49
10,O=C(C1CC=CC1)N1CCC2(CCN(Cc3cccc(F)c3)CC2)C1,59.8
11,CC(C)NC(=O)N1CCCCC1c1nnc2n1CCNC2 (stereo not drawn),54.9
12,CNc1cc(N2CCCC2CNCc2csc(C)n2)ncn1 (stereo not drawn),29.425
13,O=c1cccnn1CC1CN(CC2CCCC2)Cc2nccn2C1 (stereo not drawn),-23.1
14,Cc1ccc2c(c1)CN(C(=O)c1cccnc1)C(CN(C)C)CO2 (stereo not drawn),46
15,COCc1noc(Cn2c(C)cc(C(F)(F)F)cc2=O)n1,41.2
16,Cc1ccccc1OCC(O)C(=O)N1CCC2(CC1)CN(C)C(=O)O2 (stereo not drawn),39.6
17,N#Cc1ccc(CNCC2(c3ccccc3)CCOCC2)cc1,-32.8
18,CCCn1ncc(C(=O)N2CCN(C3Cc4ccccc4C3)CC2)c1C,-20.8
19,Cc1ccc(-c2nc(CC(=O)N3CCCC(NC(=O)C(C)C)C3)cs2)o1 (stereo not drawn),51.7
20,CCN(CC)C(=O)Cn1cc(C(=O)NCCc2scnc2C)nn1,10.6

row,Compound,INHIBITION [%]
1,Cc1nsc(N2CCN(C(=O)Nc3cccc(C#N)c3)CC2)n1,37.2
2,OC1(CN2CCC(Cc3ncccn3)CC2)CCCCC1,14.6
3,COc1nccnc1N1C[C@H]2CC[C@@H](C1)N(CC=C(C)C)C2=O,6.83
4,CC(O)CNC(=O)NCc1cccnc1OC1CCCC1 (stereo not drawn),22.7
5,CN(Cc1ccc(C#N)cc1)Cn1nccc1-c1cccnc1,50.5
6,O=C(NCCn1nc(C2CCNC2)c2cccnc21)c1ccccc1 (stereo not drawn),-11.7
7,CCNC(=O)[C@@H]1C[C@H](N)CN1Cc1ccc(-c2cc[nH]n2)o1,61.9
8,CN1C(=O)CCC12CCN(c1ccc(C#N)cn1)CC2,38.5
9,CC1CCCN(c2ccccc2OCC(=O)NC2CC2)C1 (stereo not drawn),42.6
10,COCCNC(=O)N1CCOCC1c1c(C)nn(C)c1C (stereo not drawn),51
11,Cn1cccc1CN1CCC2(CC1)CC(Oc1cccnc1)C2,24.6
12,Cc1ccsc1C(=O)N1CCCC(c2[nH]ncc2S(C)(=O)=O)C1 (stereo not drawn),17.4
13,Cn1ccnc1-c1cn(Cc2cn3c(n2)SCC3)nn1,5.75
14,COC1CCCOC12CCN(C(=O)c1ccc3[nH]nnc3c1)CC2 (stereo not drawn),-29.9
15,COC[C@]12COC[C@H]1CN(Cc1cc(OC)cc(OC)c1)C2,35.8
16,CN1CCN(C2CCN(CCOc3cccc(Cl)c3)CC2)C1=O,51.1
17,NC(=O)C1CN(c2ccc3cc(Br)ccc3n2)CCO1 (stereo not drawn),37.1
18,COc1ccc(NC(=O)Cn2cc(-c3ccccc3)ncc2=O)cn1,44.9
